Measured values from PubChem BioAssay AID651953 (The Scripps Research Institute Molecular Screening Center, 2012).
Screen size: about 2,400 compounds; about 430 (18%) were called active. Cut-off read from the data, not from the text of the source: active = activation above about 12%; inactive = the rest. A selection follows.

Assay: calcium activation in Ga16-expressing cells, counter-screen for TAAR1 antagonist project, cell-based, fluorescence (AID 651953);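 note: 0% = vehicle wells and 100% = saturating stimulus response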
Settings: agonist counterscreen, at 3 µM, stronger effect = higher value

SMILES | activation
O=C(COC(=O)c1c2c(nc3ccccc13)CCCC2)c1ccc(Br)s1 | 2.67% (inactive)
O=C(N/N=C/c1ccc(Cl)c(Cl)c1)c1ccc2nc[nH]c2c1 | 7.7% (inactive)
Cc1cccc(NC(=O)c2nc[nH]c2C(=O)NCC(=O)OCc2ccccc2)c1 | 4.58% (inactive)
CCN=C1SC(CC(=O)Nc2ccc(C)cc2)C(=O)N1CC (centres undefined) | 9.6% (inactive)
Cn1c2ccccc2c(=O)c2c(=O)n(Cc3ccco3)c(COc3ccccc3)nc21 | 11.7% (active)
COc1ccc(C(=O)Nc2cccc(NC(=O)c3ccc(OC)cc3OC)n2)c(OC)c1 | 8.74% (inactive)
COc1ccc(N(CC(=O)N/N=C/c2cccs2)S(=O)(=O)c2ccc(OC)c(OC)c2)cc1 | 8.47% (inactive)
Cc1cc(Br)ccc1NC(=O)c1cnc(N2CCN(c3ccccn3)CC2)c2ccccc12 | 7.37% (inactive)
C=CCC[C@@H](Cc1ccc(F)cc1)C(=O)O[C@H](CNC(=O)[C@H](CC=C)CC(=O)N(CCO)Cc1ccccc1)c1ccccc1 | 5.79% (inactive)
CSCCC(NC(=O)COc1ccccc1)C(=O)OCCOc1ccc(Br)cc1 (centres undefined) | 4.3% (inactive)
COc1ccc(CCNC(=O)c2ccc(CS(=O)(=O)c3ccc(Br)cc3)o2)cc1OC | 13.5% (active)
O=C(NCCN1C(=O)S/C(=C\c2cccnc2)C1=O)c1ccc(S(=O)(=O)N2CCCC2)cc1 | 2.99% (inactive)
CC/C(=N/Nc1ccccc1)c1cnnc(SC)n1 | -1.08% (inactive)
Cn1c(C(=O)NCCc2ccsc2)cc2c(=O)n(C)c3ccccc3c21 | 6.98% (inactive)
O=C(CCc1ccccc1)Nc1cccc(-c2nnc(-c3ccco3)o2)c1 | 11% (inactive)
COC(=O)C1=C(C)N(Cc2ccc(F)cc2)C(=S)NC1c1cccc(Cl)c1 (centres undefined) | 2.63% (inactive)
Cc1ccc(-n2c(C)cc(/C=N\NC(=O)CC(=O)NC(C)C)c2C)cc1 | 8.51% (inactive)
C=CCc1cc(S(=O)(=O)c2ccc(O)c(CC=C)c2)ccc1O | 3.77% (inactive)
CSCCC(NC(=O)COc1ccccc1)C(=O)OCC(=O)c1cc2ccccc2o1 (centres undefined) | 7.36% (inactive)
CCC(=O)Oc1cccc(C(=O)Nc2ccc(-c3nnc(-c4ccco4)o3)cc2)c1 | 4.99% (inactive)
COc1ccc(/C=C/C(=O)Nc2ccc(C34CC5CC(CC(O)(C5)C3)C4)cc2)cc1OC | 11.4% (inactive)

SMILES | activation
NNC(=O)CNC(c1ccccc1)c1cc(Cl)ccc1NC(=O)c1ccccc1 (centres undefined) | 9.38% (inactive)
C[C@H](O)[C@@H]1C(=O)N2CCc3c([nH]c4c(-c5ccc6c(c5)OCO6)cccc34)[C@@H]2C[C@@H]1N(C)C(=O)c1ccco1 | 5.11% (inactive)
CC(=O)OCCN(CCCn1c(-c2ccncc2)nc2ccccc21)c1nc(-c2ccc(C)cc2)cs1 | 12.8% (active)
COc1ccc(-c2cc(C(=O)N(C)Cc3ccc(OC)c(OC)c3OC)c3ccccc3n2)cc1OC | 7.43% (inactive)
Cc1ccc2cccc(OCCCOc3ccccc3CO)c2n1 | 7.98% (inactive)
OC(c1ccccc1)(c1ccccc1)C1CCN(CCCOc2ccc(-c3ccsc3)cc2)CC1 | 17.6% (active)
O=C(O)c1ccc(NC(=O)c2cn(-c3ccccc3)nc2-c2ccc(Cl)cc2)cc1 | 3.12% (inactive)
CSc1ncnc2c1ncn2CC(=O)C1CCC2C3CCC4=CC(=O)CCC4(C)C3CCC12C (centres undefined) | 15.7% (active)
Oc1ccccc1N1CCN(c2ncnc3sc(-c4ccccc4)cc23)CC1 | 6.72% (inactive)
CCN1CCc2c(C#N)c(NCc3ccccc3)nc(NCCO)c2C1 | 4.39% (inactive)
CSc1nc(-c2ccccc2)nc(C(Cl)Cl)n1 | 2.33% (inactive)
O=C(Nc1ccccc1-c1nnn(CC(=O)N2CCN(c3ccccc3)CC2)n1)c1cccs1 | 8.25% (inactive)
COc1ccc(CCNC2=C(Cl)C(=O)N(Cc3ccccc3)C2=O)cc1OC | 10.4% (inactive)
CCOC(=O)C1C(c2ccc(OC)c(OC)c2)c2c([nH][nH]c2=O)CC1(C)O (centres undefined) | 3.55% (inactive)
N#Cc1cccc(NC(=O)COC(=O)c2ccccc2C(=O)c2ccc(Cl)c([N+](=O)[O-])c2)c1 | 10.4% (inactive)
COc1ccc(C(=O)Nc2ccccc2C(=O)N/N=C/c2ccc(O)c(OC)c2)cc1 | 7.09% (inactive)
CCOc1ccc(N2CC(C(=O)N/N=C/c3sccc3C)CC2=O)cc1 (centres undefined) | 1% (inactive)
O=c1[nH]c(CSc2ncc(-c3ccc(F)cc3)n2Cc2ccco2)nc2ccccc12 | 9.09% (inactive)
COc1ccc(OC)c2[nH]c(=O)c(CCNC(=O)C(=O)c3c[nH]c4ccccc34)cc12 | 9.04% (inactive)
COc1ccc(NC(=O)c2cc(-c3ccc(C)o3)nc3ccccc23)cc1 | 8.64% (inactive)
O=C(OCC(=O)N(CCc1ccccc1)Cc1ccccc1)c1ccccc1[N+](=O)[O-] | 9.58% (inactive)

SMILES | activation
Fc1ccc(/C=N/Nc2nc(-c3cccnc3)nc3ccccc23)cc1 | 5.53% (inactive)
O=C(NCc1ccc2c(c1)OCO2)c1c(-c2ccsc2)sc2ccccc12 | 3.18% (inactive)
Cc1ccccc1NC(=O)Cc1nc(COC(=O)C(C)(C)Oc2ccc(Cl)cc2)cs1 | 7.78% (inactive)
Cc1ccc2c(c1)N(CC(=O)NCCc1ccc(Cl)cc1)C(=O)c1cccnc1O2 | 8.82% (inactive)
COc1ccc(S(=O)(=O)N2CCCC(C(=O)Nc3ccc(NC(=O)c4ccccn4)cc3)C2)cc1 (centres undefined) | 9.11% (inactive)
Cc1cccc(C)c1NC(=O)CNC(=O)C1CCCC1 | 2.04% (inactive)
CC(=O)c1ccccc1OCc1ccc(C(=O)c2ccccc2)cc1 | 6.62% (inactive)
O=C(Nc1ccc(-c2nnc(-c3ccccc3)o2)cc1)c1ccc(Br)o1 | 1.44% (inactive)
Oc1ccc(/C=N/Nc2nc(-c3ccccc3F)nc3ccccc23)c(O)c1 | 11.9% (active)
O=C(NCCN1CCOCC1)c1ccccc1N1C(=O)[C@@H]2Cc3c([nH]c4ccccc34)C(c3cccc(Cl)c3)N2C1=O (some centres undefined) | 6.37% (inactive)
Cc1cc(C(C)(C)C)oc1C(=O)N(CC(=O)NC1CCCC1)Cc1ccc(Cl)cc1 | 13.9% (active)
COc1cc2ccccc2cc1C(=O)Nc1ccc(NC(=O)c2cccs2)cc1 | 7.21% (inactive)
C[C@H](NC(=O)c1nc[nH]c1C(=O)NCC(=O)OC(C)(C)C)C(=O)OCc1ccccc1 | 6.84% (inactive)
CC(=O)Nc1ccc(NC(=O)COC(=O)C2CCC(C(C)(C)C)CC2)cc1 (centres undefined) | 12.5% (active)
O=C(N/N=C/c1ccc(OC(=O)c2ccccc2Cl)cc1)c1ccc(O)cc1 | 8.92% (inactive)
COc1ccc(C2=NOC(Cn3nc(C(=O)NCc4ccc5c(c4)OCO5)cc3-c3ccccc3)C2)cc1 (centres undefined) | 7.98% (inactive)
CCCCNc1c(-c2cccc(Sc3ccc(OC)cc3)c2)nc2ccccn12 | 6.41% (inactive)
O=C1c2ccccc2C(=O)N1CCC#Cc1ccc2cc(C3(O)CCCCC3)oc(=O)c2c1 | 12.9% (active)
CCOc1cc(/C=N/NC(=O)c2cc(-c3ccccc3)nc3ccccc23)ccc1O | 7.59% (inactive)
C[C@@H]1CN([C@@H](C)CO)S(=O)(=O)c2ccc(C#Cc3cccc(F)c3)cc2O[C@H]1CN(C)S(=O)(=O)c1cn(C)cn1 | 13.6% (active)
Cc1nc(N2CCN(c3ccccn3)CC2)c2c(C)c(C(=O)Nc3ccc(F)cc3)sc2n1 | 8.75% (inactive)

SMILES | activation
COc1ccc(-c2nn(-c3ccccc3)cc2C(=O)Nc2nccs2)cc1OC | 7.16% (inactive)
O=S(=O)(c1cccs1)N1CCCc2nc(-c3ccc(Br)cc3)ccc21 | 5.49% (inactive)
Clc1ccc(Nc2ncnc3c2nnn3Cc2ccccc2)cc1 | 3.96% (inactive)
CCc1ccc2c(c1)NC(=O)C2(C)Cc1ccc(OC(F)(F)F)cc1 (centres undefined) | 14.4% (active)
COC(=O)c1sccc1NC(=O)c1cc(OC)c(OC)c(OC)c1 | 5.58% (inactive)
COc1ccc(-c2cc(C(=O)N(C)CC(=O)Nc3ccccc3Cl)c3ccccc3n2)cc1OC | 7.25% (inactive)
Nc1nonc1-n1nnc(C(=O)N/N=C/c2c[nH]c3ccccc23)c1-c1ccccc1 | 6.4% (inactive)
Cc1ccc(C)c(N2CCN(C(=O)CCCCCn3c(=S)[nH]c4ccc(N5CCOCC5)cc4c3=O)CC2)c1 | 8.79% (inactive)
C=CCC[C@H](Cc1ccc(F)cc1)C(=O)OC[C@H](C)NC(=O)[C@H](CC=C)CC(=O)N(CCO)Cc1ccccc1 | 8.66% (inactive)
O=C(CN1CCCSc2ccccc21)N1CCN(S(=O)(=O)c2cccc(F)c2)CC1 | 8.97% (inactive)
C=CCn1c(SCc2cccc(F)c2)nc2cc(C(=O)N3CCC(C(N)=O)CC3)ccc2c1=O | 10.2% (inactive)
COc1ccc(-c2cc(C(=O)N(C)Cc3ccccc3)c3ccccc3n2)cc1 | 4.97% (inactive)
CN(c1ccccc1)S(=O)(=O)c1cc(C(=O)Nc2nc3ccccc3[nH]2)ccc1Cl | 8.92% (inactive)
COc1ccc(-c2cc(C(=O)Nc3ccccc3O)c3ccccc3n2)cc1 | 10.9% (inactive)
COc1cc(OC)cc(C(=O)OCC(=O)Nc2sccc2C(N)=O)c1 | 13.5% (active)
CC(C)N(Cc1ccccc1)C(=O)COC(=O)c1ccccc1SCC(=O)N1CCCC1 | 8.17% (inactive)
COc1ccc2[nH]c(=O)c(CN(Cc3cccnc3)S(=O)(=O)c3ccccc3F)cc2c1 | 9.12% (inactive)
COc1ccc(NC(=O)C2CCCN(S(=O)(=O)c3cccc4cccnc34)C2)cc1OC (centres undefined) | 7.3% (inactive)
COc1ccc(Cl)cc1NC(=O)CCS(=O)(=O)c1cc2c(cc1C)NC(=O)CO2 | 8.26% (inactive)
CC(=O)N1CCN(C(=O)c2cc(-c3ccc(Cl)s3)nc3ccccc23)CC1 | 11.8% (active)
Cc1ccc(SCc2c(C(=O)N/N=C/c3cccnc3)nnn2-c2nonc2N)cc1 | 17.4% (active)
